The results in this text go back to PubChem BioAssay (EPA / NIEHS).

Assay [1] can be described thus: ATG_PXRE_CIS: Attagene CIS-FACTORIAL HepG2 Assay for human Pregnane X Receptor Element (PXRE) (AID 2282957). To be noted: HepG2 Attagene CIS-FACTORIAL PXRE reporter, mRNA; actives raise or lower the signal. Put shortly:
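HepG2 cells transiently transfected with cis-regulated multiple reporter transcription units; endogenous factor activity measured as reporter mRNA 24 h after dosing. RT-PCR, fluorescent primer extension, HpaI digestion, capillary electrophoresis; bidirectional fit versus DMSO baseline.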

Assay [2] can be described thus: ATG_RORE_CIS: Attagene CIS-FACTORIAL HepG2 Assay for human RAR-related Orphan Receptor Element (RORE) (AID 2282959). Particulars: HepG2 Attagene cis-factorial RORE reporter, mRNA; actives raise or lower the signal. The method, boiled down:
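Transient MRTU transfection of human HepG2 liver cells (FuGene 6); 24 h compound exposure; TriZol RNA, oligo(dT) RT, PCR, FAM labeling, HpaI cut, CE fragment analysis. DMSO = negative control/baseline.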

Assay [3] can be described thus: ATG_Sox_CIS: Attagene CIS-FACTORIAL HepG2 Assay for human SRY-box transcription factor (SOX) (AID 2282960). To be noted: HepG2 Attagene cis-factorial SOX reporter, mRNA; actives raise or lower the signal. The method, boiled down:
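Endogenous factor activity in human liver HepG2 cells carrying transfected cis-regulated reporter units. RNA taken 24 h post-dose, reverse-transcribed, PCR-amplified and sized by capillary electrophoresis. Gain or loss of signal fitted relative to DMSO.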

For assay [4], the target named is Transcription factor Sp1 (Homo sapiens) (UniProt P08047). In words: ATG_Sp1_CIS: Attagene CIS-FACTORIAL HepG2 Assay for human Specificity Protein 1 (Sp1) (AID 2282961). Particulars: HepG2 Sp1 cis-reporter transcription, actives raise or lower the signal. Put shortly:
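Transient MRTU-transfected HepG2, 24 h compound exposure. Total RNA → oligo(dT) RT → PCR of reporter → 6-FAM primer extension → HpaI digest → CE. Endpoint fitted both directions vs DMSO.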

A short description of assay [5]: ATG_SREBP_CIS: Attagene CIS-FACTORIAL HepG2 Assay for human Sterol Regulatory Element Binding (SREBP) (AID 2282962). Particulars: HepG2 Attagene cis-factorial SREBP reporter, mRNA; actives raise or lower the signal. The method, boiled down: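 Transfected HepG2 (cis-regulated reporter library, endogenous TFs) → compound 24 h → total RNA → oligo(dT) RT → reporter-specific PCR → FAM primer extension, HpaI cut → CE fluorescence. Fit bidirectional vs DMSO.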

The target of assay [6] is Signal transducer and activator of transcription 3 (Homo sapiens) (UniProt P40763). In words: ATG_STAT3_CIS: Attagene CIS-FACTORIAL HepG2 Assay for human Signal Transducer and Activator of Transcription 3 (STAT3) (AID 2282963). Particulars: HepG2, Attagene cis-factorial STAT3 reporter transcription; actives raise or lower the signal. The method, boiled down:
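HepG2 cells transiently transfected with multiple cis-element-driven reporter units report endogenous transcription factor activity. After 24 h compound exposure, reporter mRNA is measured by RT-PCR, 6-FAM labelling, HpaI digestion and capillary electrophoresis. Fitted bidirectionally versus DMSO.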

A short description of assay [7]: ATG_TA_CIS: Attagene CIS-FACTORIAL HepG2 Assay for human TA Basal Promoter (AID 2282964). Particulars: HepG2 Attagene CIS-factorial TA basal promoter reporter; actives raise or lower the signal. Put shortly:
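Read-out: fluorescent reporter-transcript fragments resolved by capillary electrophoresis after RT-PCR and HpaI digestion. Source: HepG2 cells carrying transiently transfected multi-reporter cis constructs, treated 24 h. Endpoint fitted bidirectionally relative to DMSO.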

A short description of assay [8]: ATG_TCF_b_cat_CIS: Attagene CIS-FACTORIAL HepG2 Assay for human T-Cell-Factor with beta-catenin (TCF/b-cat) (AID 2282965). Particulars: HepG2 TCF/beta-catenin cis-reporter transcription, actives raise or lower the signal. Put shortly:
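HepG2, transient MRTU transfection, cis-element-driven reporters (endogenous TFs). 24 h compound exposure. Readout: reporter mRNA by RT-PCR + 6-FAM primer extension, HpaI digest, capillary electrophoresis. Gain/loss fit vs DMSO baseline.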

A short description of assay [9]: ATG_TAL_CIS: Attagene CIS-FACTORIAL HepG2 Assay for human TAL Basal Promoter (AID 2282966).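 Note: background control endpoint measuring basal TAL promoter reporter mRNA not a specific factor.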 To be noted: HepG2 Attagene cis-factorial TAL promoter reporter; actives raise or lower the signal. The method, boiled down: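 HepG2 cells were transiently transfected with promoter-driven multiplexed reporter units and dosed for 24 h. Reporter mRNA was measured by RT-PCR with capillary electrophoresis fluorescence; bidirectional fits used DMSO as baseline, serving as a background control.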

A short description of assay [10]: ATG_TGFb_CIS: Attagene CIS-FACTORIAL HepG2 Assay for human Transforming Growth Factor (TGF) (AID 2282967). To be noted: HepG2 Attagene CIS TGFb reporter, mRNA transcription; actives raise or lower the signal. The method, boiled down: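 Transient MRTU transfection of HepG2 (FuGene 6). Dose 24 h. TriZol RNA, oligo(dT) RT, PCR, 6-FAM primer extension, HpaI cut, CE. Bidirectional fit, DMSO = baseline.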

In assay [11] the target is X-box-binding protein 1 (Homo sapiens) (UniProt P17861). In words: ATG_Xbp1_CIS: Attagene CIS-FACTORIAL HepG2 Assay for human X-box Binding Protein 1 (XBP1) (AID 2282972). To be noted: HepG2 XBP1 cis-element reporter, Attagene multiplex; actives raise or lower the signal. The method, boiled down:
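HepG2, transient MRTU transfection (cis-promoter driven), 24 h compound exposure. Total RNA → oligo(dT) RT → PCR → 6-FAM labeling → HpaI cut → CE. Bidirectional fit vs DMSO.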

A short description of assay [12]: ATG_M_19_TRANS: Attagene TRANS-FACTORIAL HepG2 Assay for M19 Transcription Factor (Internal Marker) (AID 2282974; active = hit-call score of the fitted dose curve at least 0.9, where 1 is the maximum). Particulars: HepG2 Attagene TRANS-FACTORIAL M19 internal marker reporter. The method, boiled down: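 Fluorescence of 6-FAM-labelled reporter cDNA fragments, separated by capillary electrophoresis, served as the readout. These derived from HepG2 cells carrying transfected GAL4-UAS reporter units after 24 h dosing, with DMSO as negative control.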

A short description of assay [13]: ATG_GAL4_TRANS: Attagene TRANS-FACTORIAL HepG2 Assay for GAL4 (Internal Marker) (AID 2282976; active = hit-call score of the fitted dose curve at least 0.9, where 1 is the maximum). Particulars: HepG2 Attagene TRANS GAL4 internal marker reporter. Put shortly:
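HepG2 cells transiently transfected with multiplexed GAL4-UAS reporter constructs were dosed for 24 h. Reporter mRNA was measured by RT-PCR, 6-FAM primer extension, HpaI digestion and capillary electrophoresis, and gain of signal was fitted relative to DMSO.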

Assay [14] has as its target Glucocorticoid receptor (Homo sapiens) (UniProt P04150). Nature of the assay: ATG_GR_TRANS: Attagene TRANS-FACTORIAL HepG2 Assay for human Glucocorticoid Receptor (GR) (AID 2282978; active = hit-call score of the fitted dose curve at least 0.9, where 1 is the maximum;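 note: activators score as hits since higher reporter transcript over DMSO is fitted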). Particulars: HepG2 Attagene TRANS GR reporter, mRNA transcription. Put shortly: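 Fluorescent capillary-electrophoresis quantitation of reporter mRNA is the readout, taken 24 h after dosing human HepG2 cells carrying transiently transfected GAL4-UAS reporter units activated by chimeric NR-GAL4 fusions; activity scored as induction over DMSO.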

Assay [15] is described as follows: ATG_PPRE_CIS: Attagene CIS-FACTORIAL HepG2 Assay for human Peroxisome Proliferator-activated Response Element (PPRE) (AID 2282958). Particulars: HepG2 PPRE cis-element reporter, Attagene transcription factor profiling; actives raise or lower the signal. Put shortly:
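HepG2, transient MRTU transfection (cis promoter elements, endogenous TFs). 24 h dosing. RNA → oligo(dT) RT → PCR → 6-FAM primer extension → HpaI digest → CE. Bidirectional fit vs DMSO.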

Assay [16] in a line: ATG_VDRE_CIS: Attagene CIS-FACTORIAL HepG2 Assay for human Vitamin D Receptor Element (VDRE) (AID 2282968). To be noted: HepG2 VDRE cis-reporter transcription, actives raise or lower the signal. The method, boiled down:
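Transiently transfected HepG2 cells carrying cis-regulated reporter transcription units were exposed for 24 h. Reporter mRNA was measured by RT-PCR with fluorescent labelling and capillary electrophoresis, and fitted in both directions against DMSO.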

In assay [17] the target is Nuclear receptor subfamily 1 group I member 3 (Homo sapiens) (UniProt Q14994). In words: ATG_CAR_TRANS: Attagene TRANS-FACTORIAL HepG2 Assay for human Constitutive Androstane Receptor (CAR) (AID 2282969; active = hit-call score of the fitted dose curve at least 0.9, where 1 is the maximum;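 note: activators raise reporter mRNA above DMSO so AC50 marks induction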). To be noted: HepG2 Attagene TRANS-FACTORIAL CAR reporter. Put shortly: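 HepG2 cells transiently transfected with GAL4-UAS reporter units; TRANS format reads activity of exogenous chimeric NR-Gal4 protein. After 24 h dosing, reporter mRNA quantified by RT-PCR, 6-FAM labelling and capillary electrophoresis; gain of signal fitted against DMSO.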
Sequence of Nuclear receptor subfamily 1 group I member 3 (Homo sapiens) (Q14994 whole entry, looked up, the tested form may be a part): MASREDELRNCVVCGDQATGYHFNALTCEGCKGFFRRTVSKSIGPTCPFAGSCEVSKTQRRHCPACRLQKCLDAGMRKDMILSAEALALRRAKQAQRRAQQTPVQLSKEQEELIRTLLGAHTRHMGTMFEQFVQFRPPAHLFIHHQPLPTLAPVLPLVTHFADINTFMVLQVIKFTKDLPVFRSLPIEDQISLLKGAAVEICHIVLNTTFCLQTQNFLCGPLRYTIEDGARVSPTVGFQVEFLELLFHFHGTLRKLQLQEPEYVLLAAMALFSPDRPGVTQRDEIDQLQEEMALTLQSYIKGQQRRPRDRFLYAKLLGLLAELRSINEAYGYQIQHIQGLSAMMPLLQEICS

Assay [18] deals with Estrogen-related receptor gamma (Homo sapiens) (UniProt P62508). In words: ATG_ERRg_TRANS: Attagene TRANS-FACTORIAL HepG2 Assay for human Estrogen-Related Receptor gamma (ERRg) (AID 2282977; active = hit-call score of the fitted dose curve at least 0.9, where 1 is the maximum;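 note: hits increase reporter signal over DMSO so potencies reflect activators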). To be noted: HepG2 Attagene TRANS reporter, ERRg transactivation. The method, boiled down:
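Transfect HepG2 with multiple GAL4-UAS reporter transcription units; dose chemicals 24 h; isolate RNA, reverse-transcribe with oligo(dT), PCR-amplify, label with 6-FAM, digest with HpaI; size fragments by capillary electrophoresis. DMSO serves as negative control.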

Structures are written as SMILES. Several values for one entry are separate records, joined by “and”; a condition that tells them apart may be missing. Identical values can stand only once. Inconclusive results are not listed. Some compounds were tested as several samples or in several runs, with calls that do not always agree. Activity calls are given as the source filed them. Rule for the calls, unless noted: active = hit-call score of the fitted dose curve at least 0.9, where 1 is the maximum; inactive = score below 0.9.

Sequence of Glucocorticoid receptor (Homo sapiens) (P04150 whole entry, looked up, the tested form may be a part): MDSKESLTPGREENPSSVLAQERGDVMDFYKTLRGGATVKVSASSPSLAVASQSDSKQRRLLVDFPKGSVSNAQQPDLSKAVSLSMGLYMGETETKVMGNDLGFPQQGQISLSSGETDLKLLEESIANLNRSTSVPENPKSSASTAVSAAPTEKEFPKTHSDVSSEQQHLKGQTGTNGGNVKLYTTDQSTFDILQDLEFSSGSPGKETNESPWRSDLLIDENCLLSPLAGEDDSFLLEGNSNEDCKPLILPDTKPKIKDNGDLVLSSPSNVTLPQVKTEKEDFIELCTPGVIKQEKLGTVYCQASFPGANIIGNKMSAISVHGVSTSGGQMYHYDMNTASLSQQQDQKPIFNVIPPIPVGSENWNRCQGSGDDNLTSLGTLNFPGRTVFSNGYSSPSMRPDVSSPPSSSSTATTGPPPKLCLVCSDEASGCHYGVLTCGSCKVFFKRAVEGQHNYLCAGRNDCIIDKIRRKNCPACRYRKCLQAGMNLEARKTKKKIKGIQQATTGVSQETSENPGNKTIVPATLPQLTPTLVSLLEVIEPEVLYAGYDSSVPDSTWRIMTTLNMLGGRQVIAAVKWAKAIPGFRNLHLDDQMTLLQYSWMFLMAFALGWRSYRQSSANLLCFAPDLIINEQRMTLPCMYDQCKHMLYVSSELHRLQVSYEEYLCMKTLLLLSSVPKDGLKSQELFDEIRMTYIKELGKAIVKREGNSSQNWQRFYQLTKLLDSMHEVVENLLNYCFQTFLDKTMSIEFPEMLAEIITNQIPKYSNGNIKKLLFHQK
Sequence of X-box-binding protein 1 (Homo sapiens) (P17861 whole entry, looked up): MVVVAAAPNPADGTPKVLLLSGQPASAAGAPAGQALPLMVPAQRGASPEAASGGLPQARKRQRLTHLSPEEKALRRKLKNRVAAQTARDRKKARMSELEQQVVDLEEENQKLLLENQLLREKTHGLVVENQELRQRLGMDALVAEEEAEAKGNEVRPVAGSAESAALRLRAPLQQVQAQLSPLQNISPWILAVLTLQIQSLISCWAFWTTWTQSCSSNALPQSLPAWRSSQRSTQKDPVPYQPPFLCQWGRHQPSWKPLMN
Sequence of Signal transducer and activator of transcription 3 (Homo sapiens) (P40763 whole entry, looked up): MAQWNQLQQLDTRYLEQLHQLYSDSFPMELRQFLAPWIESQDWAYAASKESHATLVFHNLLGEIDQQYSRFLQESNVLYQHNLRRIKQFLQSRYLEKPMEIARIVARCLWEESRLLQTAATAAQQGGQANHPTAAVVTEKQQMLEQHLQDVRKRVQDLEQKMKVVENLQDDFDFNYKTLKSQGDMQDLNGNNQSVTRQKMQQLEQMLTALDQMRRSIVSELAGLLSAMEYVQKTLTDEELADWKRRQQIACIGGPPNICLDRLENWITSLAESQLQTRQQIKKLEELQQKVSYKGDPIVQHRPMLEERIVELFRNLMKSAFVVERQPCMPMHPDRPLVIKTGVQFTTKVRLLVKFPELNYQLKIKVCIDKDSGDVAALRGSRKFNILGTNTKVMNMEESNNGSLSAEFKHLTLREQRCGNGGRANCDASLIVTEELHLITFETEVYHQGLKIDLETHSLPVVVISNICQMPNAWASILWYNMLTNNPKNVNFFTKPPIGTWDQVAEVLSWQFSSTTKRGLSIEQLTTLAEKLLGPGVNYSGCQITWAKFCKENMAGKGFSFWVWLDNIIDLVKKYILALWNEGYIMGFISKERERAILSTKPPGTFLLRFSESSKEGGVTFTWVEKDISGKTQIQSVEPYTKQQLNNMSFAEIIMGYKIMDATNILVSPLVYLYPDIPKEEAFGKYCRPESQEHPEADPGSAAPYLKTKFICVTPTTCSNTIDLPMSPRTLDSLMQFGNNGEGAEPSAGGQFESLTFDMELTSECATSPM
Sequence of Transcription factor Sp1 (Homo sapiens) (P08047 whole entry, looked up): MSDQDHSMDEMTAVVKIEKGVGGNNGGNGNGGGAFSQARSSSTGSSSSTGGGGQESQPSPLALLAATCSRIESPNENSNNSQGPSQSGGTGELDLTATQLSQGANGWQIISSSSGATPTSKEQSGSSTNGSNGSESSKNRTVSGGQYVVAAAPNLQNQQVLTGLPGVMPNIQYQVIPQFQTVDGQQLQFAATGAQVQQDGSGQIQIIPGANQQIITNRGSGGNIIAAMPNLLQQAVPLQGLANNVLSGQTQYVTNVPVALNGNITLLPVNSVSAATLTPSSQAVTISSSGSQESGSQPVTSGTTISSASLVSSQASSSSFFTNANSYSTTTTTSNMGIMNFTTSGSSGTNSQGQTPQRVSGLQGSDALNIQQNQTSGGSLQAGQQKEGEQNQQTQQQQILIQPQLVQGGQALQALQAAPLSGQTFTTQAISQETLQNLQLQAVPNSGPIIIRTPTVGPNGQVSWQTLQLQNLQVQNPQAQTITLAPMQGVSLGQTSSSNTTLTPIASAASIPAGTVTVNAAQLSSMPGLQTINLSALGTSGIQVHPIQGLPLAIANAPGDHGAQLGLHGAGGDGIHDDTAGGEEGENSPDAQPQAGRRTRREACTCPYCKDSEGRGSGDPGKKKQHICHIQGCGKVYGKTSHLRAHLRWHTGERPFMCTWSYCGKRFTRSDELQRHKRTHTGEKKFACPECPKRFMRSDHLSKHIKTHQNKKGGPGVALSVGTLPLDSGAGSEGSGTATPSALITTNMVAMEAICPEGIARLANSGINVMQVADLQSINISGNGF
Sequence of Estrogen-related receptor gamma (Homo sapiens) (P62508 whole entry, looked up, the tested form may be a part): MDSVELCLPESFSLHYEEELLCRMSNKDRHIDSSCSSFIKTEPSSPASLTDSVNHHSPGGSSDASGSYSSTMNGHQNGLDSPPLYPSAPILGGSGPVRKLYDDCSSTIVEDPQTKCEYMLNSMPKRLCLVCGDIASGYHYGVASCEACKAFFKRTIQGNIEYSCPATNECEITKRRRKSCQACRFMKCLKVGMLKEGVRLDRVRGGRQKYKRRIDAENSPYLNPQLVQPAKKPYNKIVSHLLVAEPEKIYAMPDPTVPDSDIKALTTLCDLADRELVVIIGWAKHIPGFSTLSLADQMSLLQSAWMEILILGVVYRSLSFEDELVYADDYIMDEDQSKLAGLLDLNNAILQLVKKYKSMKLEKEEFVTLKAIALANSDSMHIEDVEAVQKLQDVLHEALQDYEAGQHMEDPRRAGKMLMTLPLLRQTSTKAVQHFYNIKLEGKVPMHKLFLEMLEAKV

Consider `CCCCCCCCCCCC`, for which the results for the AC50 in assay [1] and in assay [10] were 4.16 µM (active) and 124 µM (active), respectively. For the same compound, the outcome in [1], in assay [2], in [3], in assay [4], in assay [5] and in assay [6] was inactive. In addition, the compound was classed as inactive in assay [7], in [8], in assay [9], in assay [10], in assay [11] and in assay [12]. Also, the compound was classed as inactive in assay [13] and in [14].
On to `O=C(O)CN(CCCN(CC(=O)O)CC(=O)O)CC(=O)O`, for which the outcome in assay [1], in [15], in assay [2], in assay [3], in [4] and in [5] was inactive. For the same compound, the compound was called inactive in assay [6], in [7], in assay [8], in assay [9], in assay [10] and in [16]. The compound was called inactive in assay [17], in assay [11] and in [13].
With `CCCCCC(C)OC(=O)COc1ccc(Cl)c2cccnc12` (stereo not drawn), the AC50 in assay [1] is 7.22 µM (active). Besides, the result in [15], in assay [2], in assay [3], in assay [4], in assay [5] and in assay [6] was inactive. Besides, the call in assay [7], in assay [8], in assay [9], in [10], in [16] and in assay [17] was inactive. In addition, the call in assay [11], in assay [13] and in [14] was inactive.
In the case of `CC(C)(C)c1ccc(O)c(O)c1`, the AC50 in [1] was 2.45 µM (active) [middle of 5 runs]; in [2] it was 45.8 µM (active) and 27.9 µM (active) and 54.2 µM (active); in assay [5], 57.1 µM (active); in [10], 100 µM (active) and 46.6 µM (active) and 42.3 µM (active); in assay [16] it was 4.28 µM (active) [middle of 5 runs]. Besides, the compound was called inactive in assay [15], in assay [2], in assay [3], in assay [4], in [5] and in assay [6]. The compound was classed as inactive in assay [7], in [9], in assay [10], in assay [17], in assay [11] and in [12]. In addition, the outcome in assay [13] was inactive.
Consider `O=S(=O)(O)c1ccccc1`, for which the AC50 in assay [1] was 55.5 µM (active). Besides, the compound was classed as inactive in [1], in assay [2], in [3], in assay [4], in assay [5] and in [6]. The compound was called inactive in assay [7], in assay [8], in [9], in [10], in assay [16] and in assay [11]. The result in assay [13], in assay [18] and in assay [14] was inactive.
Regarding `Cc1ccc(S(=O)(=O)O)cc1`, the AC50 in [1] was 26.3 µM (active). For the same compound, the outcome in assay [1], in assay [3], in assay [4], in [5], in assay [7] and in [8] was inactive. Moreover, the call in [9], in assay [10], in assay [16], in assay [11] and in assay [13] was inactive.
As for `C=CC(=O)OCCN(CC)CC`, the AC50 is 66.9 µM (active) in assay [1], 61.8 µM (active) in assay [5], 62.9 µM (active) in assay [16] and 29 µM (active) in assay [11]. The outcome in assay [15], in assay [2], in assay [3], in assay [4], in assay [6] and in [7] was inactive. Also, the outcome in assay [8], in assay [9], in [10], in assay [17], in assay [12] and in assay [13] was inactive.
`O=C(c1ccccc1)c1ccccc1`: the AC50 in [1] is 51.4 µM (active). Also, the outcome in assay [1], in assay [2], in assay [3], in assay [6], in assay [7] and in assay [8] was inactive. The call in assay [9], in [10], in assay [16], in [11], in assay [12] and in assay [13] was inactive. Further, in assay [14], the compound was called inactive.

As usually defined, the AC50 is the midpoint of the concentration-response curve, whichever way the signal moves.
